Source: PubChem BioAssay (The Scripps Research Institute Molecular Screening Center)
The list is not random: actives were taken first. Their share in the collection is about 3.4%.
FBW7 act: activators of human E3 ligase FBW7. 650,000 compounds, 0.13% hits. AlphaScreen FBW7–phospho-cyclin E peptide binding, activator screen. Q969H0. normalized activity (activation), % at 26.1 µM; in the data active means normalized activity above about 1.9%;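 further: purified mutant Fbw7 with reduced substrate affinity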
Target sequence (Q969H0 whole entry, looked up): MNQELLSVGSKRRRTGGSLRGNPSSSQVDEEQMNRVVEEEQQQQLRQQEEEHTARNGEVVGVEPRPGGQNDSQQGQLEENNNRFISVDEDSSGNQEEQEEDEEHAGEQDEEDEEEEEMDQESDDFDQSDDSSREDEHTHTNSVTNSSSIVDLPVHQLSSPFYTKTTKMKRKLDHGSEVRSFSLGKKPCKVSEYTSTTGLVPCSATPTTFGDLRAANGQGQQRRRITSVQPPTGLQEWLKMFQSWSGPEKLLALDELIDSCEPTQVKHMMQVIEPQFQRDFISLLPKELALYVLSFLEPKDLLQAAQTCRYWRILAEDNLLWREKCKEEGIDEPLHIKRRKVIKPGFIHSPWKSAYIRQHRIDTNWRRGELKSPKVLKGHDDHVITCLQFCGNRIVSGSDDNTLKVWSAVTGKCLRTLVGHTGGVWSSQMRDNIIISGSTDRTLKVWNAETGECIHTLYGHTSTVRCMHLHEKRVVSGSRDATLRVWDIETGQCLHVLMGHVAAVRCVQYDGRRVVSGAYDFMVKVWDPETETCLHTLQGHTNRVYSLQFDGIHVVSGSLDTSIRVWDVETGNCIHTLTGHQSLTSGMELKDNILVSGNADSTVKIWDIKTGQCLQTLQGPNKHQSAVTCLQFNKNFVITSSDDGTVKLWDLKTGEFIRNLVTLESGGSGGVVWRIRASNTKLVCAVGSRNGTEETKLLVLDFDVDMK
GPR151 activ: activators of human GPR151. PathHunter beta-arrestin GPR151 cells, luminescence. Q8TDV0. 650,000 compounds, 1% hits. activation, % at 11.2 µM; in the data active means activation above about 4.9%
TEAD-YAP inh: TEAD-YAP interaction inhibition | HEK-TIYL cells, TEAD-Gal4/YAP UAS-luciferase luminescence | inhibition, % at 9.12 µM | 640,000 compounds, 1.4% hits | AID 1259422; in the data active means inhibition above about 32%
MITF inh: inhibitors of human MITF | 650,000 compounds, 0.91% hits | O75030 | AID 1259374 | AlphaScreen MITF homodimerization, bead proximity signal | inhibition, % at 2.6 µM; in the data active means inhibition above about 50%
Hits are given with their value; 0 = inactive.

SMILES	FBW7 act	GPR151 activ	TEAD-YAP inh	MITF inh
O=C1C2CC=CCC2C(=O)N1CC(=O)N(Cc1ccccc1)C1CCS(=O)(=O)C1 (centres undefined)	0	0	0	0
N#Cc1c(/N=C/c2ccc(O)c(O)c2)sc2c1CCCC2	0	0	43	0
COc1cc([N+](=O)[O-])ccc1N/C=C/C(=O)c1ccc(Cl)cc1	0	0	0	0
CC(=O)OCCCNc1cc(Cl)c2nonc2c1[N+](=O)[O-]	0	0	0	0
COc1cc(NC(=O)c2cccc(-c3ccc(C(N)=O)cc3)n2)cc(OC)c1OC	0	0	35	0
CN1CCN(c2c([N+](=O)[O-])cc(C(=O)O)cc2[N+](=O)[O-])CC1	0	0	0	0
CCOC(=O)N1CCc2c(sc(NC(=O)/C=C/c3ccccc3)c2C#N)C1	0	0	34.7	0
CCOc1ccc2nc(SCCC(=O)Nc3ccc(OC)cc3)sc2c1	0	0	0	0
COc1ccc(NC(=O)CCCCCn2c(SCC(=O)Nc3ccccc3OC)nc3ccsc3c2=O)cc1	0	0	0	0
CC(=O)c1ccc(N=Nc2ccc3nonc3c2N)cc1	0	0	50	0
O=C(N/N=C/c1cccc(Br)c1)C(=O)Nc1cccc(C(=O)O)c1	0	0	0	0
CCOc1ccc(C(C)=O)cc1CCl	0	0	0	0
CC(C)CCCC(C)NC(=O)c1cccc([N+](=O)[O-])c1 (centres undefined)	0	0	0	0
CCOc1ccc(CN2CCN(Cc3ccccc3OC)CC2)cc1	0	0	0	0
COC(=O)c1ccccc1NC(=O)Nc1ccc(Cl)cc1	0	0	0	0
Cc1ccc2nc(N3N=C(c4ccc(Br)cc4)CC3c3cccc(Br)c3)nc(-c3ccccc3)c2c1 (centres undefined)	0	0	0	0
CCN1/C(=C/c2ccc3cc(C)ccc3[n+]2CC)Sc2ccc(O)cc21	0	0	87	0
COc1ccc(C(=O)C2CCCN(S(=O)(=O)c3c(C)nn(C)c3Cl)C2)c(C)c1 (centres undefined)	0	0	0	0
CN(CC(=O)NC1CCCC1)S(=O)(=O)c1ccc2c(c1)c(=O)n(C)c(=O)n2C	0	0	0	0
Cn1c(Nc2nc(NCc3cccc(C(F)(F)F)c3)c3[nH]cnc3n2)nc2ccccc21	0	0	0	0
NC1=NC(=O)/C(=C/c2cccc(OC(=O)c3ccc(Cl)cc3)c2)S1	0	0	0	0
O=c1nc2s/c(=C\c3ccco3)c(=O)n2nc1Cc1ccc(F)cc1	0	0	0	70
CCc1cc2cc3c(cc2nc1SCC(=O)NC(C)(C)C)OCO3	0	0	38	0
O=S(=O)(c1cccc2nsnc12)N1CCC2(CC1)OCCO2	0	0	0	0
COc1cccc(C(=O)Nc2noc3ccccc23)c1	0	0	57	0
SMILES	FBW7 act	GPR151 activ	TEAD-YAP inh	MITF inh
COc1cccc(C2C(C#N)=C(N)Oc3c2ccc2ccccc32)c1 (centres undefined)	0	0	58	0
N#Cc1ccc(NC(=O)c2cc(-c3ccc(O)cc3)on2)cc1	2.3	0	0	0
Cc1ccc(Nc2nc(-c3c(C)nc4ccccn34)cs2)cc1	0	0	53	0
COc1cc2cc3c(N)c(C(=O)NCc4ccco4)sc3nc2cc1OC	0	0	0	0
Cc1cccc(OC(=O)OC2CCC3(C)C(=CCC4C3CCC3(C)C(C(C)CCCC(C)C)CCC43)C2)c1 (centres undefined)	0	0	0	0
O=C(c1cc(F)c(F)cc1Cl)N1CCCCCC1	0	0	0	0
COC(=O)c1cc2c(nc1SCC(=O)CC#N)CCC2	0	0	0	0
COc1ccccc1C(=O)NCCn1cc(SCC(=O)Nc2ccc3c(c2)OCO3)c2ccccc21	0	0	0	0
CCOc1ccc(C(=O)Nc2sc(C)c(C)c2C#N)cc1	0	0	0	0
CC1=C(C(=O)OC(C)C)C(c2coc3ccccc3c2=O)C2=C(CC(C)(C)CC2=O)N1 (centres undefined)	0	0	0	0
CCOC(=O)c1c(C)oc2ccc(NS(=O)(=O)c3ccc(OCC)cc3)cc12	0	0	54	0
OCC1CCCN1c1nc(NCCc2ccc(O)cc2)c2ncn(-c3ccccc3)c2n1 (centres undefined)	0	0	43	0
CC(C)c1ccc(/C=N/Nc2ncnc3nc[nH]c23)cc1	0	0	52	0
CCC(C)n1c(SCc2ccccc2C)nc2ccsc2c1=O (centres undefined)	0	0	47	0
Cc1nc2cc(C(=O)N3CCc4ccccc43)ccc2n1-c1ccc(F)cc1F	0	0	0	0
O=C(Cc1cn(-c2ccc(N3CCOCC3)nn2)c2ccccc12)NCCN1CCOCC1	0	0	0	0
COc1ccc2c(c1)CC(C(=O)Nc1ccc(-c3cn[nH]c3C)cc1OCCN1CCCC1)CO2 (centres undefined)	0	0	0	0
COc1ccc(/C=C2\SC(=Nc3cccc4ccccc34)NC2=O)c(OC)c1	0	0	59	0
Cn1c(=O)c2c(SCC(=O)Nc3cccc4ccccc34)nc(C3CC3)nc2n(C)c1=O	0	0	0	0
CCN1C(=O)C(CC(=O)Nc2ccc(C(=O)OC)cc2)N(CCc2ccccc2)C1=S (centres undefined)	0	0	0	0
COc1ccc2[nH]cc(CCn3ccc(O)c(Cc4ccccc4)c3=O)c2c1	0	0	0	0
c1csc(CNc2ncnc3nc[nH]c23)c1	0	0	0	0
CCN1/C(=C/c2cccc[n+]2C)C=Cc2cc(C)ccc21	0	0	81.4	0
O=C1C(Nc2ccc(O)cc2)=C/C(=N/S(=O)(=O)c2cccc([N+](=O)[O-])c2)c2ccccc21	0	0	92	0
CCSCCOC(=O)C1=C(C)N(C)C(=O)NC1c1cc2c(cc1Br)OCO2 (centres undefined)	0	0	0	0
SMILES	FBW7 act	GPR151 activ	TEAD-YAP inh	MITF inh
Cc1c(Cc2ccccc2)sc(NC(=O)COc2ccc([N+](=O)[O-])cc2)c1C(N)=O	0	0	0	0
CC(C)N(CCNC(=O)c1cnc(Oc2ccccc2)s1)C(C)C	0	0	0	0
Cn1cccc1CN(Cc1cccs1)S(=O)(=O)Cc1cccc(Cl)c1	0	0	0	0
Cn1cc(-c2ccc3cnc(Nc4ccccc4)cc3c2)cn1	0	0	36	0
CC(C)CC(=O)NCC1Cc2c(F)ccc(-c3ccncc3)c2O1 (centres undefined)	0	0	0	0
COc1cccc(C(=O)Nc2nc3c(s2)CCC3)c1OC	0	0	62	0
CCc1ccc(-c2cn3ccc(C)cc3n2)cc1	0	0	96	0
CCN(CC)c1cc(-c2ccccc2)nc(-c2ccccn2)n1	0	0	47	0
O=C(NNc1ccccn1)NS(=O)(=O)c1ccccc1Cl	0	0	0	0
COC(=O)C1=C(C)Nc2ncnn2C1c1ccc(OC)c(Br)c1 (centres undefined)	0	0	32.1	0
COc1cc(/C=C2\SC(N)=NC2=O)ccc1OCC(=O)Nc1ccc(C)cc1	0	0	33.7	0
COC(=O)c1sccc1NC(=O)c1cccc2c1SCCC2=O	0	0	0	0
CCOc1ccc(NC(=O)C2=C(C)NC(=O)NC2c2ccc(C)cc2)cc1 (centres undefined)	0	0	33	0
O=C1OCCN1c1ccc(Nc2nccc(-c3cncc(N4CCOCC4)c3)n2)cc1	0	0	39	0
O=Cc1ccc(OCC(=O)Nc2ccc(Oc3ccccc3)cc2)cc1	0	0	0	0
CC(=O)Nc1ccc(Nc2nc(-c3cccc(N)c3)nc3c2ncn3C(C)C)cc1	0	0	38	0
O=C(Nc1ccc(F)c(F)c1)c1ccc(F)c(S(=O)(=O)N2CCCc3ccccc32)c1	0	0	43	0
